The nature of test [1]: small molecules captured by biotinylated probe aFSTL3 – biochemical, small-molecule microarray, fluorescence 635/667, stem cell growth factor project, primary screen (AID 1064).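 Note: measures binding of the biotinylated anti-FSTL3 antibody to printed compounds.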 To be noted: higher = more signal.
The nature of test [2]: binders from COS7 lysate, DM2A8 probe, primary screen, torsin A project, cell lysate, small-molecule microarray, fluorescence 635/667 (AID 1065). Particulars: higher = more signal, COS7 lysate expressing mutant human TOR1A.
Test [3] is described as follows: small molecules captured by biotinylated probe aFGF2 – biochemical, small-molecule microarray, fluorescence 635/667, stem cell growth factor project, primary screen (AID 1067).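 Note: measures binding of biotinylated aFGF2 protein to printed compounds on slides; z-score merges feature fluorescence and signal-to-noise across triplicate slides.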 Particulars: higher = more signal.
Test [4] can be described thus: small molecules captured by biotinylated probe aFGF10 – biochemical, small-molecule microarray, fluorescence 635/667, stem cell growth factor project, primary screen (AID 1071).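 Note: score merges 667 nm spot intensity and signal to noise from triplicate slides.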 To be noted: higher = more signal.
The target in test [5] is Neurogenic locus notch homolog protein 2 (Homo sapiens) (UniProt Q04721). Briefly: small molecules binding Notch2 protein – biochemical, small-molecule microarray, 635 nm fluorescence, stem cell growth factors, primary screen (AID 1073). To be noted: higher = more signal.
Chain of Neurogenic locus notch homolog protein 2 (Homo sapiens) (Q04721 whole entry, looked up, canonical isoform): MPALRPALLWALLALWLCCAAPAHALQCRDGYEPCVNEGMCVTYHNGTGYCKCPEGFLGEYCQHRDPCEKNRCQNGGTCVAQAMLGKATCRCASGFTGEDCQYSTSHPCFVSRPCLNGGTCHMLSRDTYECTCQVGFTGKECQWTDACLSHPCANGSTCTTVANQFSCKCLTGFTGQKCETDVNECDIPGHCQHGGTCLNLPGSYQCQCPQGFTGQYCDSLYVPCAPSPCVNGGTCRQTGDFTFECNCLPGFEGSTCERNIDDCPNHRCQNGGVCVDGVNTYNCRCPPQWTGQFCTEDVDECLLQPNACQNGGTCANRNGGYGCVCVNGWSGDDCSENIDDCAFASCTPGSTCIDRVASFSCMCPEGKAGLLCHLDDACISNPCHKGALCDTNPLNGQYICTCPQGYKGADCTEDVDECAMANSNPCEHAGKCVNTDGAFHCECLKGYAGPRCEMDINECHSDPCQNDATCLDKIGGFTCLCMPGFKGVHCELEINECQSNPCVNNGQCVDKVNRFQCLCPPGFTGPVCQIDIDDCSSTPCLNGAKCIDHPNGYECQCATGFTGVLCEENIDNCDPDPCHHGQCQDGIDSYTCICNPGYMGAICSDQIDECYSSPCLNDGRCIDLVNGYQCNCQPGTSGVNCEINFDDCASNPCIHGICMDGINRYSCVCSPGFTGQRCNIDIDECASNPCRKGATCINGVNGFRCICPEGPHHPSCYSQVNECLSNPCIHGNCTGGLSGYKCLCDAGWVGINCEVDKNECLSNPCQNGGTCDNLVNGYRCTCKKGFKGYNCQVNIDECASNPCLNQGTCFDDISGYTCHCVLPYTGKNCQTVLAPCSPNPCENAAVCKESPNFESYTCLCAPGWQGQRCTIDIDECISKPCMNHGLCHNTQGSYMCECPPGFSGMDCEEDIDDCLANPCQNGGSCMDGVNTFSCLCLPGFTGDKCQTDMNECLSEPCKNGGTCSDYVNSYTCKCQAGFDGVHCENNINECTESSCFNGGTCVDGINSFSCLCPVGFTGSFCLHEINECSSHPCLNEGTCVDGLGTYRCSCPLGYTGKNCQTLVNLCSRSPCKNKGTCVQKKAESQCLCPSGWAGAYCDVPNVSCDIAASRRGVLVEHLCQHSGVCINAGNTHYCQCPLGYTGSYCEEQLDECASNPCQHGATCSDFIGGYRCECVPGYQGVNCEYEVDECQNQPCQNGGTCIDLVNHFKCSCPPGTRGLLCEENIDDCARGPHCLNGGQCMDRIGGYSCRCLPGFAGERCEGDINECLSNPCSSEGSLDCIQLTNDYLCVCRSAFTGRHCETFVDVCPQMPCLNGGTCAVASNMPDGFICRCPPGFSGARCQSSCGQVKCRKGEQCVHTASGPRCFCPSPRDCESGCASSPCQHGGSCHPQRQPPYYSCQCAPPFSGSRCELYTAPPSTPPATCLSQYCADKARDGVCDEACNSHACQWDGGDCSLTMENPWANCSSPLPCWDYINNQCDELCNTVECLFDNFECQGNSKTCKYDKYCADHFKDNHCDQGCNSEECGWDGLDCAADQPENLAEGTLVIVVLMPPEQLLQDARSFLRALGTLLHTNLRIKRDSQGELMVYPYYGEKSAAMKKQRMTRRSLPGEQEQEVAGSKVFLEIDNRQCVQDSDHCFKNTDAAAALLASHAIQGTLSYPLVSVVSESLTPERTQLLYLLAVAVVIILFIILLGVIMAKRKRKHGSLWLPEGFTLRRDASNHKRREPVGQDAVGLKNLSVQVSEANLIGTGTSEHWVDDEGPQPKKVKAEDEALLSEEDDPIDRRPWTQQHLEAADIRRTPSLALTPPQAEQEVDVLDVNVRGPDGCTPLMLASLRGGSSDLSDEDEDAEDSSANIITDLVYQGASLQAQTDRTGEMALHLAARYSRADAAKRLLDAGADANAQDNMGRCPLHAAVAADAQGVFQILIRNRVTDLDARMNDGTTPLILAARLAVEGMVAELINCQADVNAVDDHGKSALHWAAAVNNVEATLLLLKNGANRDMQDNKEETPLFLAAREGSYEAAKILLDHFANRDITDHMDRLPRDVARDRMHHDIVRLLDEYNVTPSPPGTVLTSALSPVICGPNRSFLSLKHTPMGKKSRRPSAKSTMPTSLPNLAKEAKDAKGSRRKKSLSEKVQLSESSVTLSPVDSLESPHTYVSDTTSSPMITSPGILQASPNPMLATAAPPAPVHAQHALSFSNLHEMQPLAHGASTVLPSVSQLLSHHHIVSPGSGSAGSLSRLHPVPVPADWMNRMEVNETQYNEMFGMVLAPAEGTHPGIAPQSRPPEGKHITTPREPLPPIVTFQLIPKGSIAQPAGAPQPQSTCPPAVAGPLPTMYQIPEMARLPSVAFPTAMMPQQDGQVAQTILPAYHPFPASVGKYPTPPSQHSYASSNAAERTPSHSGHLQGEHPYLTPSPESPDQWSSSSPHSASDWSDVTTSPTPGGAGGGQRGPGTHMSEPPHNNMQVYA
Test [6] has as its target Pro-neuregulin-1, membrane-bound isoform (Homo sapiens) (UniProt Q02297). Put plainly: small molecules binding neuregulin-1 protein – biochemical, small-molecule microarray, fluorescence 635/667, psychiatric disease protein project, primary screen (AID 1075).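 Note: score combines 667 nm spot fluorescence with signal to noise.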 To be noted: NRG1 binding, 635 nm fluorescence, higher = more signal.
For test [7], the system named is Neuregulin-1 EGF-like domain. Put plainly: small molecules binding NRG1 EGF domain – biochemical, small-molecule microarray, 635 nm fluorescence, primary screen (AID 1081).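 Note: binding of the protein to compounds printed on small-molecule microarray slides.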 Particulars: higher = more signal.
Test [8] is described as follows: FRG1 expression reporter modulators in myotubes – cell-based, C2C12 myotubes, firefly/Renilla luciferase, luminescence, FRG1 inhibition for FSHD, primary screen (AID 1084). To be noted: FRG1 promoter luciferase, higher = more signal, called active from +8 up or from −8 down.
A short description of test [9]: small molecules captured by biotinylated probe aFST – biochemical, small-molecule microarray, fluorescence 635/667, stem cell growth factor project, primary screen (AID 1086).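 Note: score merges 667 nm fluorescence with signal-to-noise of each printed compound spot.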 Particulars: higher = more signal.
A short description of test [10]: binders of probe aHhip on microarray, primary screen, stem cell growth factor project, biochemical, small-molecule microarray, fluorescence 635/667 (AID 1087).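 Note: score merges spot fluorescence at 667nm with spot signal to noise ratio.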 Particulars: higher = more signal.
Test [11] deals with PRMT1 (protein arginine N-methyltransferase 1). Briefly: small molecules binding arginine methyltransferase PRMT1 – biochemical, small-molecule microarray, 635 nm fluorescence, primary screen (AID 1088).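 Note: binding of Prmt1 protein to compounds spotted on small-molecule microarray slides.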 To be noted: higher = more signal.
Test [12] in a line: growth effects on S. cerevisiae YJM789 – YJM789 clinical isolate, OD600, 24 h, basal, primary screen (AID 1089).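 Note: growth of clinical yeast isolate S. cerevisiae YJM 789 seeded 1000 cells per well; test concentration not given here.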 Particulars: higher = more signal, called active from +8 up or from −8 down.
Test [13] can be described thus: S. pombe growth modifiers, basal conditions – strain 972, OD600, 24 h, no modulator, primary screen (AID 1090).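 Note: basal condition with compound alone and no growth modifier present; test concentration not given here.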 To be noted: S. pombe 972 growth, higher = more signal, called active from +8 up or from −8 down.
Test [14] in a line: budding yeast growth modifiers under rapamycin – strain BY4716, OD600, 96 h, primary screen (AID 1091). Note: test concentration not given here. To be noted: S. cerevisiae BY4716 + rapamycin, higher = more signal, called active from +8 up or from −8 down.
Test [15] concerns the target Torsin-1A-interacting protein 2 (Homo sapiens) (UniProt Q8NFQ8). Briefly: small molecules binding lysate-expressed LULL1 – cell lysate, human LULL1 lysate, 635/667 nm fluorescence, primary screen (AID 1092).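 Note: probe is lysate of COS7 cells overexpressing human LULL1; score merges per-feature 667 nm fluorescence with signal-to-noise.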 To be noted: small-molecule microarray, hLULL1 lysate binding, 635 nm fluorescence; higher = more signal.
Test [16] is described as follows: optical density change of DRC41 E. coli – strain DRC41, OD650, 24 h, E. coli filamentation project, primary screen (AID 1093).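 Note: MC1000 strain lacking acrAB efflux and sulA so SOS filamentation is blocked; test concentration not given here.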 To be noted: E. coli DRC41 growth, higher = more signal, called active from +8 up or from −8 down.
The nature of test [17]: probe aLefty2 binding to arrayed compounds – biochemical, biotinylated probe, 635/667 nm fluorescence, primary screen (AID 1094).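 Note: score merges spot fluorescence near 667 nm with spot signal-to-noise ratio.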 To be noted: small-molecule microarray, higher = more signal.
For test [18], the system named is Noggin (protein binding on small-molecule microarray). Briefly: small molecules binding Noggin protein – biochemical, 635/667 nm fluorescence, primary screen (AID 1095).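 Note: score merges 667 nm feature fluorescence with signal to noise over triplicate slides.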 To be noted: 635 nm fluorescence, higher = more signal.
In test [19] the target is Neurogenic locus notch homolog protein 3 (Homo sapiens) (UniProt Q9UM47). Put plainly: small molecules binding NOTCH3 protein – biochemical, 635/667 nm fluorescence, primary screen (AID 1096). Particulars: small-molecule microarray, 635 nm fluorescence, higher = more signal.
Chain of Neurogenic locus notch homolog protein 3 (Homo sapiens) (Q9UM47 whole entry, looked up): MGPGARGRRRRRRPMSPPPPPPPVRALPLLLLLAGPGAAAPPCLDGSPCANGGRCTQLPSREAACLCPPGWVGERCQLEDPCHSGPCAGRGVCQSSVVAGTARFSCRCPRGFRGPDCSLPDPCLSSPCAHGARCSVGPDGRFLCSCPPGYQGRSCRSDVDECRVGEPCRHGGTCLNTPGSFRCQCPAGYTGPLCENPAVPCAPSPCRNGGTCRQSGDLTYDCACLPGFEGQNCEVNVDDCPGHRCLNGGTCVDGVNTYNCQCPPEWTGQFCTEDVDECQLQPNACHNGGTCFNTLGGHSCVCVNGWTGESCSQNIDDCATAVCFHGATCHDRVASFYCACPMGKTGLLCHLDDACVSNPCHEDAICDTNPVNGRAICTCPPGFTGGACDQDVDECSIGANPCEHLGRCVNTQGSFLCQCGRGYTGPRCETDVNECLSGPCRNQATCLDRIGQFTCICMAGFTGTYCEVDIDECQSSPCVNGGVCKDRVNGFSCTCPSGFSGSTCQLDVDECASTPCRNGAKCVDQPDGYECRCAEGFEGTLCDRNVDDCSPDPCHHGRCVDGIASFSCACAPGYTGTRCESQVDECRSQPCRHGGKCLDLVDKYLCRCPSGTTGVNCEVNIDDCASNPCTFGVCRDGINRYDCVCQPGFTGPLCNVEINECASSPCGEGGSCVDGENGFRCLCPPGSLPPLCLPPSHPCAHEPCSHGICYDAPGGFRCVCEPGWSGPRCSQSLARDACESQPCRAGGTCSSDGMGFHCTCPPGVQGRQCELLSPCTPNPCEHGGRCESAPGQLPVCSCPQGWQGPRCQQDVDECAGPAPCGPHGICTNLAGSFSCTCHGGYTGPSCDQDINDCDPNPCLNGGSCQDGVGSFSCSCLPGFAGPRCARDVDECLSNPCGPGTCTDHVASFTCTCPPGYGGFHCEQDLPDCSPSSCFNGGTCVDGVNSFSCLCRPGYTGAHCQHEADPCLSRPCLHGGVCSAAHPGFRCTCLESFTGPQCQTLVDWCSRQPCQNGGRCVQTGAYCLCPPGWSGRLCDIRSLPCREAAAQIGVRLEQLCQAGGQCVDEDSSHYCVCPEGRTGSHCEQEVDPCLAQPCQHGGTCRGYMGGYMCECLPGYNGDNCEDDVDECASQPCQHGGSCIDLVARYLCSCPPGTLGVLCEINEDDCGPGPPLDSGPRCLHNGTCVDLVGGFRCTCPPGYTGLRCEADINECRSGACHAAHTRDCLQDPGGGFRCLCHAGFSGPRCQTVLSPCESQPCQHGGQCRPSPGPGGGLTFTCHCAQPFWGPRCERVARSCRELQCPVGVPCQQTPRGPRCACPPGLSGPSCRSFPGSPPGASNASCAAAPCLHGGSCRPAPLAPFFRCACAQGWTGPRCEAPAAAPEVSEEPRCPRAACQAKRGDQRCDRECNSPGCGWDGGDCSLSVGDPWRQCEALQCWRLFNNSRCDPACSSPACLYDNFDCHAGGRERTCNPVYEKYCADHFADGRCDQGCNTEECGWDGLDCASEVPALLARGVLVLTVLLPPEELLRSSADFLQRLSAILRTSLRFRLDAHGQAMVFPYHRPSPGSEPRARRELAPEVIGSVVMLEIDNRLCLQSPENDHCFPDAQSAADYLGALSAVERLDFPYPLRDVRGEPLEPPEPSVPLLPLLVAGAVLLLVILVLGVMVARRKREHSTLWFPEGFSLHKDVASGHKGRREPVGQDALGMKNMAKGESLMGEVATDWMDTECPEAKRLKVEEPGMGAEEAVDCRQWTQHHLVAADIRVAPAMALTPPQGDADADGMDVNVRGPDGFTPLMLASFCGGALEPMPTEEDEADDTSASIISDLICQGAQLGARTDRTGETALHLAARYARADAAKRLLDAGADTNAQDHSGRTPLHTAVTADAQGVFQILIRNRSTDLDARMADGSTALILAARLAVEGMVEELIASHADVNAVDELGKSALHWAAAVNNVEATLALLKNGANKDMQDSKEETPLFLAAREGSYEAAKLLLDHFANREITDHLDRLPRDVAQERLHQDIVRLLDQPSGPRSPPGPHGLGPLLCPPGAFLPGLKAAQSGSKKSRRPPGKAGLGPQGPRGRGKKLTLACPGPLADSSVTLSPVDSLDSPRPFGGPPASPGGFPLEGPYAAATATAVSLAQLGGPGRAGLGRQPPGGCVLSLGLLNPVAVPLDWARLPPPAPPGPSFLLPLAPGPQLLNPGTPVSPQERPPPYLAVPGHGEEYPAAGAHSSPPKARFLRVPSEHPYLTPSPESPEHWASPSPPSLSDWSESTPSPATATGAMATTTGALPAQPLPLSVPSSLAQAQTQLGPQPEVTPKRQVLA
Test [20] can be described thus: probe aEGFR binding to arrayed compounds – biochemical, biotinylated probe, 635/667 nm fluorescence, primary screen (AID 1097).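 Note: probe is a biotinylated anti-EGFR antibody binding compounds printed on slides; score combines fluorescence near 667 nm and signal to noise of each spot.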 Particulars: small-molecule microarray, higher = more signal.

Experimental findings from PubChem BioAssay are described below.

Active and inactive are the calls of the source.

Turning to `CN(C)CCCCNC(=O)[C@@H]1C[C@@H]2C(=O)N[C@@H](CCCCN)C(=O)N2[C@@H]1c1cccc(OCCO)c1`, the composite z-score is 1.24 in test [1]; -0.719 in [2]; -0.138 in [3]; -0.347 in [4]; -0.573 in [5]; 2.07 in test [6]. Besides, the composite z-score in [7] was 1.3; in [9], 0.145; in test [10] it was 0.424; in test [11] it was 1.02; in test [15], 3.58; in [17], 0.197. The figures for the composite z-score in test [18], in [19] and in test [20] were -0.989, 0.37 and -0.223, respectively. The z-score in test [8] was 3.31 (inactive); in [12], -0.0533 (inactive); in [13], 0.286 (inactive); in [14] it was -0.363 (inactive); in test [16] it was -0.285 (inactive).

Consider `O=P(NCC1(CC2(c3ccccc3)CO2)CC1)(c1ccccc1)c1ccccc1` (stereo not given), for which the composite z-score in test [1] was 0.565; in test [2] it was -0.856; in test [3], 0.218; in test [4], 0.315; in test [5], -0.401; in test [6], 1.06. Also, the composite z-score is 0.619 in test [7]; -0.0087 in test [9]; 0.275 in test [10]; -0.878 in [11]; 3.14 in test [15]; -0.132 in test [17]. The composite z-score is -1.44 in [18], -1.19 in [19] and -0.207 in test [20]. The z-score was -1.59 (inactive) in [8]; -0.468 (inactive) in test [12]; 1.08 (inactive) in test [13]; 0.236 (inactive) in test [14]; 0.31 (inactive) in [16].

In the case of `CCCNC(=O)[C@@]1(C)c2ccccc2C(=O)N(C(C)C)[C@H]1c1ccc(CO)cc1`, the composite z-score was 1.01 in [1]; -0.214 in [2]; -0.0704 in test [3]; -0.425 in test [4]; -0.963 in test [5]; 0.447 in test [6]. For the same compound, the composite z-score in test [7] was 1.3; in [9], -0.35; in test [10], -0.226; in test [11], -0.535; in [15] it was 2.75; in [17] it was 0.0692. Besides, the composite z-score in [18] is -0.827; in test [19], -1.05; in [20], -0.174. Further, the z-score in test [8] is -0.51 (inactive); in [12], -0.141 (inactive); in test [13], -0.712 (inactive); in test [14], -0.397 (inactive); in [16], -1.2 (inactive).

As to `CN1C(=O)C2C=CC(C(O)c3ccc(Br)cc3)N(Nc3ccccc3)C2C1=O` (stereo not given), the composite z-score in test [1] was 0.607; in test [2], 1.46; in test [3], -0.0747; in [4], -0.287; in test [5], -0.468; in [6], 0.648. Further, the composite z-score in [7] is 0.728; in [9] it was -0.118; in [10] it was -0.0346; in test [11], -0.897; in [15], 1.27; in [17], 0.296. In addition, the figures for the composite z-score in test [18], in test [19] and in test [20] were -1.48, -1.17 and -0.0594, respectively. Further, the z-score was 0.665 (inactive) in test [8]; 0.947 (inactive) in test [12]; -0.0449 (inactive) in test [13]; 0.878 (inactive) in [14]; -0.54 (inactive) in test [16].

For the compound `COCCn1c(C(=O)N(C)C)cc2c1C[C@H]1CN(C(=O)c3ccccc3)[C@@](Cc3ccc(F)cc3)(C(=O)OC)[C@@H]21`, the composite z-score in test [1] was 0.0407; in [2], -0.0248; in [3], 0.203; in [4], 0.651; in test [5], 1.56; in test [6] it was 1.11. Also, the composite z-score in test [7] was 0.998; in [9], 0.576; in [10], -0.0347; in [11] it was 0.0294; in test [15] it was 3.05; in [17], 0.214. In addition, the composite z-score in test [18] was -0.3; in [19] it was 0.328; in [20] it was 0.0492. Besides, the z-score in test [8] is 0.592 (inactive); in [12], 0.296 (inactive); in test [13], 0.75 (inactive); in test [14], 0.247 (inactive); in test [16], 0.782 (inactive).
